# In ChEMBL document CHEMBL1157539, “Thousands of chemical starting points for antimalarial lead identification” (Nature, 2010):
# Tested on: Plasmodium falciparum
# Test: GSK_TCMDC: Inhibition of Plasmodium falciparum 3D7 in whole red blood cells, using parasite LDH activity as an index of growth. Test compounds present at 2uM
# Type: functional
row,SMILES,Inhibition [%]
1,Oc1ccc(-c2nc3c4cc(I)ccc4c4ccc(I)cc4c3[nH]2)cc1,98
2,Cc1cc(N2CCOCC2)nc(Nc2ccc(NC(=O)Nc3ccc(F)cc3)cc2)n1,100
3,Cc1cccn2c(=O)c3cc(C(=O)NCCc4ccccc4)c(=N)n(CCCOC(C)C)c3nc12,100
4,CC(C)C[C@H](NC(=O)c1cc(-c2ccc(C(C)(C)C)cc2)no1)C(=O)O.CC(C)C[C@H](NC(=O)c1conc1-c1ccc(C(C)(C)C)cc1)C(=O)O,95
5,FC(F)(F)c1ccc(NC(=S)N2CCC(CCN3CCC(c4c[nH]c5ccccc45)CC3)CC2)cc1,98

# Tested on: Plasmodium falciparum
# Test: GSK_TCMDC: Inhibition of Plasmodium falciparum Dd2 in whole red blood cells, using parasite LDH activity as an index of growth. Test compounds present at 2uM
# Type: functional
row,SMILES,Inhibition [%]
1,COc1cc(OC)c2c(C)cc(NCCCn3ccnc3)nc2c1,22
2,O=C(NCCN1CCCC1)N1CCCN(c2ncnc3cc(-c4ccc(Cl)cc4)sc23)CC1.O=C(O)C(F)(F)F,32
3,O=C(N[C@@H](Cc1ccccc1)C(=O)NC1CCCCC1)c1ccc(O)c(-c2cccc(C(F)(F)F)c2)c1,36
4,O=C(/C=C/c1ccc(Cl)c(Cl)c1)NCCCCCN1CCC(NC(=S)Nc2cccc(Cl)c2)CC1,43
5,O=C(Nc1cccc(CN2CCCN(Cc3ccc4c(c3)OCO4)CC2)c1)c1ccc(Cl)c(Cl)c1.O=C(O)C(F)(F)F,10
6,Cc1cc(CNCCCCCNCc2cccc([N+](=O)[O-])c2)ccc1O,0
7,CC(C)(C)c1ccc(CN2CCC(CNC(=O)c3cc(-c4ccccc4F)cs3)C2)cc1.O=C(O)C(F)(F)F (stereo not drawn),98
8,O=C(Nc1cccc(CN2CCCN(CCc3ccccc3)CC2)c1)c1cc2ccccc2s1.O=C(O)C(F)(F)F,39
